PubChem BioAssay AID488969 (Vanderbilt High Throughput Screening Facility, 2010)
The full ranking holds about 110,000 compounds; the median of “z-score” is about -0.1, and the highest 2% start at about 2. The entries come from a sample that favours the highest values as a whole. Active and inactive are the calls of the source.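 How the source made its calls: active means z-score in the third read window above 3 or below -3; inactive means the rest.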

Each compound was assayed against Metabotropic glutamate receptor 8 (Rattus norvegicus) (UniProt P70579) (assay: rat mGluR8 modulators via GIRK flux, primary screen, cell-based, thallium flux, HTS (AID 488969)). Conditions: HEK293 rat mGluR8, GIRK (G protein-gated inwardly rectifying potassium channel) thallium flux, FluoZin2; at 10 µM; stronger effect = higher value; submaximal glutamate (EC20) added with thallium.
Chain of Metabotropic glutamate receptor 8 (Rattus norvegicus) (P70579 whole entry, looked up): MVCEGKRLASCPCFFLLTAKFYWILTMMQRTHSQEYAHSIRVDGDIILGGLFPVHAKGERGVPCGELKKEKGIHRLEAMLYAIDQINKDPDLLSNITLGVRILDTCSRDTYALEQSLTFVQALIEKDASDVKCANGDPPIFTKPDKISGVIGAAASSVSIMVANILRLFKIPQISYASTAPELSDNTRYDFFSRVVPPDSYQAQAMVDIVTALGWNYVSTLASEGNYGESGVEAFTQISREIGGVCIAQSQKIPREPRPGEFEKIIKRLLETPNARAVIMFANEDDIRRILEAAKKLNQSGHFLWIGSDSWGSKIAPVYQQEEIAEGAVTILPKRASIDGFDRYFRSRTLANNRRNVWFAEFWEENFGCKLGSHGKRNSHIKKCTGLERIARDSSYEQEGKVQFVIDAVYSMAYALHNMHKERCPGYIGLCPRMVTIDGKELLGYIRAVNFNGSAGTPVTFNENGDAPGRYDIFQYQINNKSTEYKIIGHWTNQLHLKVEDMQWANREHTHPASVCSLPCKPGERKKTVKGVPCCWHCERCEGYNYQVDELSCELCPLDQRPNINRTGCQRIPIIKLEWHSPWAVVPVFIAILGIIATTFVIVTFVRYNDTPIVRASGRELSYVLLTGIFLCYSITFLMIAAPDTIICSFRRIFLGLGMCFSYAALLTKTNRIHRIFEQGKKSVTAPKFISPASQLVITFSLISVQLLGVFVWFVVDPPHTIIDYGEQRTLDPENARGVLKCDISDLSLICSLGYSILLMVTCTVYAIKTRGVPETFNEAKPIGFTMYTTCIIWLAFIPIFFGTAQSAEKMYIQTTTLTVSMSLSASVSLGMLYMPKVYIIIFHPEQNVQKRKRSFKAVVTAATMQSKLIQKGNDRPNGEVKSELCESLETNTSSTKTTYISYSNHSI
For `Cc1ccc(-c2noc(CCC(=O)NC3CCN(Cc4ccccc4)CC3)n2)cc1`, the z-score was 2.02. Compound `Cc1ccc(/C=N/n2c(C3CCCCC3)n[nH]c2=S)s1` has a z-score of 0.644. Work on `CCCOc1ccc(C(=O)NNC(=S)NC(=O)c2cc(-c3ccc(Cl)cc3)nc3ccccc23)cc1` yielded a z-score of -0.0891. With `Fc1ccc(/C=N/n2c(-c3cccs3)n[nH]c2=S)cc1` the z-score was 4.92 (active). Compound `O=S(=O)(NCc1csc(-c2cccnc2)n1)c1ccc(Cl)s1` has a z-score of 0.124. In the case of `CC1CCN(CCn2c(=S)[nH]c3ncccc3c2=O)CC1`, the z-score is reported as 4.47 (active). For `COc1ccc(N2CCN(Cc3nc4ccsc4c(=O)[nH]3)CC2)cc1`, the z-score was -0.255. For `CC(=Nc1ccccc1)C1=C(O)CCCC1=O`, the z-score was -0.104. In the case of `Cc1ccc(-n2[nH]c(C)c(C=Nc3ccc4[nH]c(=O)[nH]c4c3)c2=O)cc1`, the z-score is reported as -0.443. With `S=C(NCc1ccccc1)NCc1ccc2c(c1)OCO2` the z-score was 1.86. `CC(C)NC(=O)c1cc2cc(Br)ccc2oc1=O` showed a z-score of -0.497. `Cc1ccc2cc3cc(C(=O)N4CCN(Cc5ccccc5)CC4)sc3nc2c1` gave a z-score of 0.586. In the case of `COc1cc(O)oc1C=Nc1ccc(Cl)cc1`, the z-score is reported as -0.289. Work on `O=C(NC(=S)NC(=O)c1ccccc1F)c1ccccc1F` yielded a z-score of 0.339. In the case of `COC(=O)c1ccc2c(=O)n(C3CCCCC3)c(SCC#N)nc2c1`, the z-score is reported as 3.63 (active). For `CCSc1nc2c(sc3ccccc32)c(=O)n1C(C)C`, the z-score was 0.00726. Work on `CCn1c(-c2cc(-c3cccc(OC)c3)nc3ccccc23)n[nH]c1=S` yielded a z-score of 1.92. `Cc1cccc(N=C2NC(=O)/C(=C/C=C/c3ccco3)S2)c1C` was tested, and the z-score was 3 (active). With `Cc1cccc(NC(=S)NC(=O)/C=C/c2ccco2)n1` the z-score was 0.626. In the case of `COc1ccc(-c2nnc(SC(C)C(=O)Nc3ccc4c(c3)OCCO4)o2)cc1` (centres undefined), the z-score is reported as 1.65. `CCc1cc(=O)oc2cc3oc(C)c(C)c3cc12` was tested, and the z-score was -0.296. With `O=C(NC(=S)NCC1CCCO1)c1ccc([N+](=O)[O-])cc1` (centres undefined) the z-score was -0.067. In the case of `Cc1cccc(N2C(=O)CS/C2=N\NC(=O)c2ccc(Cl)cc2)c1C`, the z-score is reported as 3.96 (active). `COc1ccc(C(=O)NC(=S)N2CCCCC2)cc1` was tested, and the z-score was 3.44 (active). Work on `O=C(CCCOc1ccc(Cl)cc1Cl)Nc1ccncc1` yielded a z-score of 2.21. In the case of `Cc1nn(C)c(C)c1S(=O)(=O)N(CC(=O)N1CCc2ccccc2C1)c1ccc(C(C)C)cc1`, the z-score is reported as -0.0258. Work on `S=C(NCc1cccs1)Nc1ccc(Cl)cc1` yielded a z-score of 0.118. With `O=C(Nc1ccccc1)N1CCc2ccccc21` the z-score was -0.39. In the case of `Fc1ccc(C(c2nnnn2Cc2ccco2)N2CCN(C3CCCCC3)CC2)cc1` (centres undefined), the z-score is reported as 2.31. Compound `CCOC(=O)c1cc(CC)sc1NC(=O)c1ccc(N2C(=O)CCC2=O)cc1` has a z-score of -0.383. Work on `Cn1c(N)c(C(=O)c2ccccc2)c(=O)n(C)c1=O` yielded a z-score of -0.397. `CCOc1ccc(/C=N/NC(=O)c2ccccc2NC(=O)c2ccc(OC)cc2)cc1` gave a z-score of -0.0531. Compound `O=C1N=C(c2ccccc2)S/C1=C\c1cccs1` has a z-score of 2.92. Work on `C=COCCNC(=O)Nc1ccc(Cl)cc1Cl` yielded a z-score of 0.104. With `O=C(NC(=S)N1CCN(Cc2ccc3c(c2)OCO3)CC1)c1cccc(Br)c1` the z-score was 9.35 (active). Work on `COC(=O)NNC(=O)c1ccc(Cl)cc1Cl` yielded a z-score of -0.27. `CCCN(CCC)c1nc2ccccc2nc1C(C#N)C(=O)OC(C)COC` (centres undefined) was tested, and the z-score was -3.86 (active). Compound `O=C(c1ccccc1)N(Cc1ccc(F)cc1)C1CCS(=O)(=O)C1` (centres undefined) has a z-score of -0.0413. Work on `Cn1cc(C(=O)Nc2cccc(F)c2)cn1` yielded a z-score of 0.0603. Compound `CNC(=O)CN1C(=O)c2cccc3cccc1c23` has a z-score of 0.394. For `CN1CCN(C(=O)c2ccc(CS(=O)(=O)c3c(Cl)cccc3Cl)o2)CC1`, the z-score was 0.504. Compound `Cc1nnc(NC(=O)CSc2nc(C(C)C)nc3sc(C)c(C)c23)s1` has a z-score of -0.837. `CC(C)CCNc1nc2c(cc1C#N)COC(C)(C)C2` was tested, and the z-score was -0.377. Compound `COc1ccc(CNC(=O)CSCc2cccc(Cl)c2)cc1` has a z-score of -0.235. `Cn1nc(C(=O)NC2CCCCCC2)ccc1=O` gave a z-score of 1.32. In the case of `CN(C)S(=O)(=O)N1CCN(C(=O)N(c2ccccc2)c2ccccc2)CC1`, the z-score is reported as -0.395. For `c1cnc(N2CCSCC2)nc1`, the z-score was -0.316. `COc1ccc(C(C(=O)OCCN(C)C)c2ccccc2)cc1` (centres undefined) was tested, and the z-score was 0.325. Work on `CCCN1CCC(NC(=O)Nc2ccccc2C(=O)OC)CC1` yielded a z-score of -0.336. `O=C1CC(c2ccc3c(c2)OCO3)c2cc3c(cc2N1)OCCO3` (centres undefined) gave a z-score of 0.0815. In the case of `Cc1[nH]c2ccccc2c1CN1CCc2ccccc2C1`, the z-score is reported as 3.72 (active). `Cc1ccc(C2CC2C(=O)NNC(=S)Nc2cccc(C)c2)cc1` (centres undefined) was tested, and the z-score was 3.29 (active). In the case of `COc1ccc(CNC(=O)c2c(C)nc3ccccn23)cc1`, the z-score is reported as -0.0334. `COc1cc(C=O)c(Br)cc1OC1CCCC1` showed a z-score of 2.09. `CCOC(=O)C1=C(Nc2ccccc2)CC(C)(O)C(C(=O)OCC)C1c1ccc(Cl)cc1` (centres undefined) gave a z-score of -0.445. With `Cc1ccc(Cn2c(SCC(N)=O)nc3c2c(=O)n(C)c(=O)n3C)cc1` the z-score was -0.328. Work on `O=C(CCc1c[nH]c2ccccc12)NCc1ccc2c(c1)OCO2` yielded a z-score of -0.143. With `COc1ccc(C)cc1NC(=O)C(Sc1ccccc1)c1ccccc1` (centres undefined) the z-score was 0.296. Compound `CCN(CC)C(=O)CSc1nnc(CCNC(=O)OC(C)(C)C)o1` has a z-score of 0.491. In the case of `Oc1cccc(NC(=S)Nc2ccc(SC(F)F)cc2)c1`, the z-score is reported as 2.92. With `COc1ccc(C(=O)c2c(C)c3cc(C)ccc3n2CC(O)CN2CCOCC2)cc1` (centres undefined) the z-score was -0.197. Compound `CCOC(=O)c1c(NC(=O)CSc2nc3ccccc3s2)sc(C(C)=O)c1C` has a z-score of -0.129. In the case of `CCOC(=O)c1ccccc1NC(=O)Nc1ccc(OC)c(OC)c1`, the z-score is reported as 0.154. Work on `CCCCn1ccnc1C(=O)c1cc(S(=O)(=O)N2CCOCC2)ccc1C` yielded a z-score of -0.0858. For `Cc1nn(CC(=O)Nc2cc(S(=O)(=O)N(C)C)ccc2Cl)c(C)c1[N+](=O)[O-]`, the z-score was 0.164. Work on `CCCCn1nnc(NC(=O)COc2ccc(Cl)c(C)c2)n1` yielded a z-score of 0.0561. `CCOC(=O)c1ccc(NC(=S)NC(=O)c2nn(CC)cc2Br)cc1` showed a z-score of 1.17. `Fc1ccccc1CSc1nc2ncc(Br)cc2[nH]1` was tested, and the z-score was 1.26. Work on `Cc1cc(S(=O)(=O)n2cnc3cc([N+](=O)[O-])ccc32)ccc1Cl` yielded a z-score of -0.268. In the case of `Brc1ccc(C2=CC(c3cccs3)n3ncnc3N2)cc1` (centres undefined), the z-score is reported as -1.55. In the case of `COc1ccc(OC)c(NC(=O)CSc2nc3c(c(=O)n(C)c(=O)n3C)n2C)c1`, the z-score is reported as -1.15. `CCCCCCn1c(C)nc2c(c1=O)c1nc3ccccc3nc1n2/N=C/c1ccco1` was tested, and the z-score was 0.218. Work on `COc1cc(-c2nnc(-c3cccs3)o2)cc(OC)c1OC` yielded a z-score of 2.27. Work on `COc1cccc(Nc2cc(C)nc3ccccc23)c1` yielded a z-score of 2.53. Compound `O=C(c1cnn2c(C(F)(F)F)cc(-c3ccco3)nc12)N1CCCc2ccccc21` has a z-score of -0.976. For `CCCCC1=C([O-])C2N=CC=CC2=[N+](c2ccccn2)C1=O` (centres undefined), the z-score was -0.104. Compound `CCOc1ccc(C(C)=O)cc1COC(=O)C1=COCCO1` has a z-score of -1.15. `COc1ccccc1C(=O)NCC1CCN(c2ccc(S(=O)(=O)N3CCOCC3)cc2)CC1` was tested, and the z-score was -0.35. Work on `COc1ccc(/C=C(/C(=O)c2ccc(Cl)cc2Cl)n2cncn2)cc1` yielded a z-score of 0.0171. Compound `CCOc1ccc(C2/C(=C(/O)c3ccccc3)C(=O)C(=O)N2CCCN(C)C)cc1OC` (centres undefined) has a z-score of 0.188. `COC(=O)c1c(NC(=O)COC(=O)[C@@H](NS(=O)(=O)c2ccc(C)cc2)C(C)C)sc2c1CCC2` was tested, and the z-score was 2.02. For `CCn1ncc(Cl)c1C(=O)Nc1ccncc1`, the z-score was -0.171. With `O=C(CN(Cc1ccccc1)C1=NCCS1)c1ccccc1` the z-score was -0.754. Compound `COc1ccc(S(=O)(=O)N2CCN(C3Cc4ccccc4C3)CC2)cc1` has a z-score of -0.439. With `O=c1nc(NCc2ccccc2Cl)cn[nH]1` the z-score was 0.66. For `CCCN(CCC)C(=O)c1ccccc1C(=O)N(CCC)CCC`, the z-score was -0.328. Work on `Cc1ccccc1OCC(=O)NC(=S)Nc1ccc(N2CCOCC2)c(Cl)c1` yielded a z-score of 0.328. `Cc1ccc(-n2nnnc2-c2nc3ccccc3s2)cc1` was tested, and the z-score was 6.16 (active). `S=c1[nH]nc(-c2ccccc2)n1/N=C/c1cccs1` showed a z-score of 0.587. With `CC(=O)Nc1ccc(N2CCCCC2)c(C(=O)Nc2cccc(C)c2)c1` the z-score was -0.0504. `Cc1cccc(N2CCN(C(=O)c3ccoc3C)CC2)c1C` was tested, and the z-score was -0.311. For `O=S(=O)(Nc1ccc2nc(-c3ccc(Br)o3)[nH]c2c1)c1ccccc1`, the z-score was -0.849. `CCCOc1ccc(N2C(=O)CC(N(CCc3ccc(OC)cc3)C(=O)c3cccc(F)c3)C2=O)cc1` (centres undefined) was tested, and the z-score was -0.214. Compound `CCCC(=O)Nc1c2c(nn1-c1ccc(OC)cc1)CS(=O)C2` (centres undefined) has a z-score of -1.01. With `COC(=O)c1ccccc1NC(=O)c1ccc(COc2ccc3c(c2)CCC3)cc1` the z-score was -0.271. `O=C(NC1(C(F)(F)F)N=C2SCCN2C1=O)c1ccccc1` (centres undefined) gave a z-score of -0.628. With `COc1ccc(/C=N/NC(=O)CSc2nnc(C)n2-c2ccccc2)c(OC)c1OC` the z-score was -0.14. `COc1ccc(NC(=O)CSc2nc3ncccc3[nH]2)cc1OC` gave a z-score of -0.426. Work on `O=C(CCSc1ccc(Cl)cc1)N1CCOCC1` yielded a z-score of -0.207. `Clc1ccc(-c2n[nH]c3c2CCC3)c(Cl)c1` gave a z-score of 0.0993. `COc1cc2[nH]c(=O)n(CCCCCC(=O)N3CCN(c4ccccc4)CC3)c(=O)c2cc1OC` showed a z-score of -0.317. Compound `CNC(=O)c1ccc(Oc2ccc(C(=O)NC)cc2)cc1` has a z-score of -0.0105. `CCCCn1nnnc1SCC(=O)c1cc(Cl)ccc1OC` showed a z-score of -1.36. With `O=C(NC(=S)Nc1ccc2[nH]ncc2c1)c1ccccc1` the z-score was -0.139. `Cc1ccc(C(=O)NC(=S)Nc2ccccc2C(F)(F)F)cc1` was tested, and the z-score was 6.32 (active). `O=C(c1sc2ccccc2c1Cl)N(Cc1ccccc1)C1CCS(=O)(=O)C1` (centres undefined) was tested, and the z-score was 1.16. Work on `C1CCCC(N2CCNCC2)CC1` yielded a z-score of 0.33. `CC1(C)CC(=O)c2c(nc3ccccc3c2N)C1` was tested, and the z-score was -1.01. Compound `O=C(CSc1c[nH]c2ccccc12)NCc1ccc2c(c1)OCO2` has a z-score of 2.27.
